Among the data in PubChem BioAssay (Tox21) are Potency values, retold here.

Values joined by “and” are separate entries in the source; they are usually repeats but may differ in a detail not shown here. Equal entries are not always repeated. Records with an inconclusive call do not appear. Active and inactive are the calls of the source. The call rests on the fitted dose curve; in most records, active means well fitted inhibition curve with a large enough effect in the repeat runs; inconclusive means weak or mixed curves; inactive means no such curve, though single readings can be large or run the other way.
Potency means the concentration at half of the fitted maximal effect.

The assay is described as follows: qHTS assay to identify small molecule antagonists of the thyroid receptor (TR) signaling pathway (AID 743065). Further: nearly all actives have a fitted effect of over 55% in size. Particulars: GH3.TRE-Luc, T3-stimulated luciferase inhibition, 23.5 h; series mostly up to 70.3 µM. The text has this: U.S. Tox21 Program National Center for Advancing Translational Sciences [NCATS] NIH Chemical Genomics Center [NCGC] U.S. Environmental Protection Agency [EPA] National Institutes of Environmental Health Sciences [NIEHS] National Toxicology Program [NTP] U.S. Food and Drug Administration [FDA] Tox21 Assay Overview: Thyroid receptor (TR), a nuclear hormone receptor, plays an important role in development, proliferation, differentiation, metabolism, brain function, and cardiovascular system. […] To profile the Tox21 10K compound library in TR signaling, a cell-based GH3-TRE-Luc assay (GH3.TRE-Luc cell line, developed by the laboratory of Dr. Albertinka J. Murk, Wageningen University) was used to measure the inhibition of TR. GH3 (rat pituitary tumor) cells stably expressing a TR activity sensor consisting of two TR response elements and a luciferase reporter gene.
Tox21 Assay Protocol Summary: GH3.TRE-Luc cells were dispensed at 1500 cells/4 uL/well into 1536-well white solid bottom plates using a Multidrop Combi dispenser (Thermo Fisher Scientific Inc., Waltham, MA). After the assay plates were incubated at 37 C for 4 hours, 23 nL of library compound or DMSO controls was transferred to the assay plates by a pintool station (Kalypsys, San Diego, CA), followed by addition of 1 ul of T3 (1 nM, final concentration in the wells) to stimulate TR transactivation. The assay plates were incubated at 37 C for 23.5 h, and then 1 uL of CellTiter-Fluor reagent (Promega, Madision, WI) of measuring cytotoxicity was added to each well using a Bioraptr Flying Reagent Dispenser (FRD) workstation (Beckman Coulter, Indianapolis, IN, USA). The plates were incubated at 37 C and 5% CO2 for additional 30 min, and fluorescence intensity was measured by a ViewLux plate reader (PerkinElmer, Shelton, CT). For measuring luciferase reporter gene activity, 4 uL of ONE-Glo Luciferase Assay reagent (Promega) was added to each well using a Bioraptr FRD (Beckman Coulter), followed by 30 min incubation at room temperature. The luminescence intensity of plates was recorded by a ViewLux plate reader (PerkinElmer, Shelton, CT).
A general note: In qHTS, concentration-response curves come from the screen itself.
With `Cc1cc(Nc2ccc(O)cc2)ccc1N`, the Potency is 7.66 µM (active).

For the molecule `CC=O`, the Potency was 1.28 µM (active). Consider `CCCCCCCOC(=O)c1ccc(O)cc1`, for which the Potency is 61.1 µM (active). Next, `CCCCCCOc1cc(C)c(O)c(C)c1C`: 55.1 µM (active). Turning to `CCN=c1cc2oc3cc(NCC)c(C)cc3c(-c3ccccc3C(=O)OCC)c-2cc1C`, the Potency was 609 nM (active) and 1.09 µM (active). Next, `CCN(CC)CCOC(=O)C1(C2CCCCC2)CCCCC1`: 23.7 µM (active); `COC(=O)CC#N`: “inactive”. Next, `COc1cc(C(C)C)c2c(c1)S(=O)(=O)N(COc1cc(=O)n3cccc(OCCN4CCCCC4)c3n1)C2=O`: 13 µM (active). Next, `Cc1oc(-c2ccccc2)nc1CCOc1ccc(C[C@H](Nc2ccccc2C(=O)c2ccccc2)C(=O)O)cc1`: 54.5 µM (active). As to `CN1CCN(C2Cc3ccccc3Sc3ccc(Cl)cc32)CC1` (stereo not given), the Potency is 9.44 µM (active). Next, `c1ccc(Nc2cccc3ccccc23)cc1`: 69.5 µM (active); `CC(=O)Nc1ccc(O)cc1`: “inactive”. Next, `SCCCCCCCCS`: “inactive”; `C1CC(COCC2CO2)CCC1COCC1CO1` (stereo not given): 61.1 µM (active).

As for `CCOC(=O)C1=C(C)NC(C)=C(C(=O)OCC)C1c1ccccc1/C=C/C(=O)OC(C)(C)C`, the Potency is 10.6 µM (active). Next, `C[C@@]12C(=O)OC(=O)[C@]1(C)C1CCC2O1`: 2.02 µM (active); `CCCOc1sc(C(=O)N2CCC(c3cc(CN)ccc3F)CC2)c(C)c1Br`: 7.91 µM (active); `CCCCOc1ccc(C(=O)CCN2CCCCC2)cc1`: 3.59 µM (active).

With `CC(C)c1cccc(C(C)C)c1N1C(=O)c2ccc(O)cc2C1=O`, the Potency is 4.86 µM (active). Next, `CCCCCCCCCCCCOC(=O)c1cc(O)c(O)c(O)c1`: 2.72 µM (active) and 1.93 µM (active).

`O=C1OC(OC(=O)c2cccnc2Nc2cccc(C(F)(F)F)c2)c2ccccc21` (stereo not given): the Potency is 29.8 µM (active). Next, `Oc1c(Br)cc(Br)c2cccnc12`: 16.8 µM (active); `Cc1c(C(=O)O)cccc1[N+](=O)[O-]`: “inactive”; `O=C(NO)c1ccccc1`: 41.2 µM (active). Next, `O=C(Nc1ccc(Cl)c(Cl)c1)c1cc(Cl)cc(Cl)c1O`: 2.17 µM (active); `CC(C)(C)CC(C)(C)c1ccccc1O`: 21.8 µM (active).

As for `Clc1ccc(C(Cn2ccnc2)OCc2c(Cl)cccc2Cl)c(Cl)c1` (stereo not given), the Potency is 11.4 µM (active).

For the molecule `O=C1NCN(c2ccccc2)C12CCN(CCCC(c1ccc(F)cc1)c1ccc(F)cc1)CC2`, the Potency is 5.96 µM (active). `Cc1cccc(Br)c1`: the Potency result was “inactive”. With `O=C1c2c(O)ccc(O)c2C(=O)c2c(NCCNCCO)ccc(NCCNCCO)c21`, the Potency was 0.507 µM (active). Next, `CCCCCCCCCCCC(=O)N(CC)CC`: “inactive”. Next, `CCOC(=O)[C@@](C)(N)Cc1ccc(O)c(O)c1`: “inactive”; `COc1cc(C=C2CCC/C(=C\c3ccc(O)c(OC)c3)C2=O)ccc1O`: 6.68 µM (active). Next, `N#CSCSc1nc2ccccc2s1`: 0.864 µM (active); `CC1=C(/C=C/C(C)=C/C=C/C(C)=C/C(=O)Nc2ccc(O)cc2)C(C)(C)CCC1`: 5.96 µM (active) and 7.89 µM (active); `CC(C)N=C(N)/N=C(\N)Nc1ccc(Cl)cc1`: 2.54 µM (active). Consider `C/C=C/C=N/NC(=O)c1ccncc1`, for which the Potency result is “inactive”. Next, `CCCCOC(=O)C(C)CC` (stereo not given): “inactive”; `CNC(=S)NN`: 61.1 µM (active). Next, `CC(O)C#CC(C)O` (stereo not given): 60.5 µM (active).
